From PubChem BioAssay come the findings set out here.

Assay [1] can be described thus: reduced mouse 2C T cell binding to pMHC/ICAM-1 vesicles – MLPCN validation set, flow cytometry, LFA-1/ICAM-1 modulator project, pilot screen (AID 2523;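 active = response below a set limit, under 55% cells CD8-positive and vesicle-bound, and CD8 cells' 90th-percentile brightness under 279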;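 as to vesicle binding response: mean PE anti-B7-1 fluorescence of CD8+ cells relative to row control; 100% = QL9-loaded vesicles with DMSO vehicle in the same plate row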). Conditions: 2C mouse CD8+ T cells, at 7 µM, stronger effect = lower value; double positive events: measured here: CD8+/vesicle+ event percentage.
For assay [2], the target named is Integrin beta-1 (Homo sapiens) + Integrin alpha-4 (Homo sapiens) (UniProt P13612+P05556). The assay is described as follows: alpha4beta1 integrin LIBS antibody binding reduction – U937 cells, HUTS-21 mAb, flow cytometry, validation set, VLA-4 allosteric modulator project, pilot screen (AID 2674;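 active = inhibition above 50%, about 3 SD of the validation set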;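 also: antibody binding induced by the VLA-4 ligand LDV present at three times its Kd; 0% = LDV ligand with antibody and no compound and 100% = antibody without LDV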). Conditions: HUTS-21 LIBS mAb binding, at 6.7 µM, stronger effect = higher value, binding induced by LDV ligand.

Assay [3] in a line: calorie-restriction mimetic ROS inhibitors, yeast – validation compound set, pilot screen (AID 2706;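 active = superoxide response below 65% of plate, a cut near 3 SD across the whole screen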;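 also: yeast exposed to compound for one week at 30 degrees C before staining; 100% = mean of all compound wells on the same plate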). The settings on record: S. cerevisiae aging, superoxide DHE fluorescence; at 10 µM, stronger effect = lower value.
Assay [4] deals with Beta-adrenergic receptor kinase 1 (Homo sapiens) (UniProt P25098). The assay is described as follows: GRK2 binders displacing RNA aptamer, biochemical, validation, human GRK2, bead flow cytometry (AID 488806;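 active = aptamer binding inhibition above 30%, about 3 SD of noise from non-fluorescent compounds; inactive = inhibition at or below 30%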). The settings on record: bead-bound GRK2, FAM-aptamer displacement, at 10 µM, stronger effect = higher value. On the technique in general: In flow cytometry, cells or beads pass a laser one at a time.

Assay [5] addresses Beta-2 adrenergic receptor (Homo sapiens) (UniProt P07550). The assay is described as follows: agonist-induced loss of surface beta2AR – cell-based, FAP fluorogen, flow cytometry, validation set, pilot screen (AID 504459;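 active = percent response above 42, roughly 3 SD of non-fluorescent test compounds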;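 also: agonist-driven loss of surface beta2AR via internalization measured by FAP dye flow cytometry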). The settings on record: Am2.2-beta2AR cells, at 10 µM, stronger effect = higher value.
Assay [6] has as its target AP-2 complex subunit beta (Homo sapiens) (UniProt P63010). Kind of assay: beta-arrestin/AP2 interaction blockers – biochemical, validation set, GST-AP2 beads, flow cytometry, pilot screen (AID 504541;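 active = inhibition above 54%, about 3 SD of non-fluorescent compounds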;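 also: AP2 carries R879A mutation and is captured from E. coli lysate; bead-bound FITC arrestin peptide fluorescence measuring arrestin peptide binding to AP2; 0% = DMSO wells and 100% = excess unlabeled arrestin peptide control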). The settings on record: FITC arrestin peptide, at 10 µM, stronger effect = higher value, AP2 beta2 appendage fragment, R879A mutant.
Assay [7] can be described thus: cytosolic pH regulators acting via V-ATPase – S. cerevisiae, pHLuorin, HTS validation (AID 504600).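 Also: plate controls were DMSO for no effect and reference compound for full effect.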 Conditions: V-ATPase proton transport, at 10 µM, stronger effect = higher value.
Assay [8] has as its system anti-desmoglein-3 scFv antibody binding to human DSG3. The assay is described as follows: blockers of pathogenic pemphigus antibody–desmoglein-3 binding – biochemical, validation compound set, bead-based, flow cytometry, pilot screen (AID 588368;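 active = binding below the plate cutoff, the plate median minus 3 SD, with a reading above zero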;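 also: signal is the median channel fluorescence of bead-bound GFP antibody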). The settings on record: Protein G beads, DSG3-Fc, scFv-GFP binding, at 10 µM, stronger effect = lower value.
Assay [9] is described as follows: Nile Red efflux blockade in pump-expressing yeast – validation compound set, multiplex, phenotypic, pilot screen (AID 588506;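 active = efflux inhibition above 0.42, the validation set average plus 4 SD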;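 also: Nile Red retained in cells so higher fluorescence means more efflux inhibition; 0 = negative control wells and 1 = enniatin B 25 µM full block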). Conditions: S. cerevisiae pump-expressing triplex, Nile Red efflux flow cytometry; at 10 µM; stronger effect = higher value; the pumps come from Candida albicans.
Assay [10] has as its target ATP-binding cassette sub-family B member 6 (Homo sapiens) (UniProt Q9NP58). Kind of assay: blockers of ABCB6-driven porphyrin uptake – K562-ABCB6 cells, flow cytometry, validation set, pilot screen (AID 588550;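 active = inhibition above the screen-wide mean plus 3 SD, about 51%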;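 also: 0% = DMSO wells and 100% = benzethonium chloride 70 µM positive control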). The settings on record: K562-ABCB6 porphyrin accumulation, 1 h, at 10 µM, stronger effect = higher value.
A short description of assay [11]: AML differentiation inducers, ER-HoxA9 marrow cells – cell-based, GFP/MAC1 double positive, flow cytometry, validation set, primary screen (AID 588685;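 active = differentiation response of at least 50%, scaled between solvent and reference control, from cells with both markers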;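 also: compound exposure lasts four days before antibody staining and flow analysis; 0% = DMSO wells and 100% = 5 µM fulvestrant positive control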). The settings on record: stronger effect = higher value, normalized: vehicle 0, fulvestrant 100.
Assay [12] can be described thus: hit retest on RPL19A-GFP reporter strain – cell-based, S. cerevisiae, flow cytometry, cherry picks, mother/daughter gates, confirmation (AID 2270;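 active = GFP response below 50% of the DMSO control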). The settings on record: 3 h, at 10 µM, stronger effect = lower value, 100 = same GFP as DMSO wells.
Assay [13] is described as follows: yeast TOR pathway reporter LAP4-GFP change – cell-based, cherry picks, flow cytometry, mother/daughter gates, confirmation (AID 2271;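 active = GFP response above 150% of the DMSO control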;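 also: ratio of sample to DMSO plate mean so 100% equals DMSO level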). Conditions: S. cerevisiae LAP4-GFP strain, 3 h, at 10 µM, stronger effect = higher value, 100 means same as DMSO control.
Assay [14] in a line: TOR pathway reporter MEP2-GFP, retest of hits – S. cerevisiae, flow cytometry GFP, cherry picks, confirmation (AID 2272;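 active = GFP response above 150% of the DMSO control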;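 also: ratio of well signal to plate DMSO mean so 100% equals DMSO level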). Conditions: S. cerevisiae MEP2-GFP strain, 3 h, at 10 µM, stronger effect = higher value.
A short description of assay [15]: yeast AGP1-GFP fluorescence change, single-dose – cell-based, flow cytometry, S. cerevisiae, cherry picks, confirmation (AID 2273;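 active = GFP response above 150% of the DMSO level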;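 also: median GFP channel fluorescence over the whole cell population gate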). The settings on record: S. cerevisiae AGP1-GFP strain, 3 h, at 10 µM.
A short description of assay [16]: TOR pathway CIT2 reporter hit retest – S. cerevisiae, GFP fusion, cherry picks, mother/daughter gates, confirmation (AID 2274;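 active = GFP response above 150% of the DMSO level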). Conditions: S. cerevisiae CIT2-GFP strain, flow cytometry, 3 h; at 10 µM; stronger effect = higher value.

The source made the active and inactive calls. Rule as the data show it, unless noted: active = response above about 15%; inactive = the rest.

Sequence of Integrin beta-1 (Homo sapiens) + Integrin alpha-4 (Homo sapiens) (P05556 whole entry, looked up): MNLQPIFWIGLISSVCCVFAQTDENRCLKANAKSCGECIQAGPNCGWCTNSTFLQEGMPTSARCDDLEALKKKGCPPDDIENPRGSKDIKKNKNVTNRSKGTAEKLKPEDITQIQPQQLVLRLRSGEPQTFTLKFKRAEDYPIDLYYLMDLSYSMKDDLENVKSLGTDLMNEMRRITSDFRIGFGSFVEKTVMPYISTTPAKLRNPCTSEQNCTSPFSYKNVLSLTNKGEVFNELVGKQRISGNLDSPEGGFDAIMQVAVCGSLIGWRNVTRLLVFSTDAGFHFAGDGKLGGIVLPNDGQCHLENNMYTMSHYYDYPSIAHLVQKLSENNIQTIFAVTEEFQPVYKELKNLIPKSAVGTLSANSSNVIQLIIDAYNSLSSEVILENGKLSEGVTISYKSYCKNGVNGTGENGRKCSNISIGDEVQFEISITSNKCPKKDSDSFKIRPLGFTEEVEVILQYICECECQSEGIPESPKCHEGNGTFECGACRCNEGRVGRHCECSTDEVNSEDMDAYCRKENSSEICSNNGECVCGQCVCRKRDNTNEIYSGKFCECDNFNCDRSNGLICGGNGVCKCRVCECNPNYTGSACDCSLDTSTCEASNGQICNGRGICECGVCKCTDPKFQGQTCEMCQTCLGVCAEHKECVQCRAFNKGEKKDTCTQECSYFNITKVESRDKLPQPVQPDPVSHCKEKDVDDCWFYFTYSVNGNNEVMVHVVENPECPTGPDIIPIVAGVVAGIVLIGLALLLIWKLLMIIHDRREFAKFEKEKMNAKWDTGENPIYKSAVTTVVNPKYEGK
Sequence of Integrin beta-1 (Homo sapiens) + Integrin alpha-4 (Homo sapiens) (P13612 whole entry, looked up): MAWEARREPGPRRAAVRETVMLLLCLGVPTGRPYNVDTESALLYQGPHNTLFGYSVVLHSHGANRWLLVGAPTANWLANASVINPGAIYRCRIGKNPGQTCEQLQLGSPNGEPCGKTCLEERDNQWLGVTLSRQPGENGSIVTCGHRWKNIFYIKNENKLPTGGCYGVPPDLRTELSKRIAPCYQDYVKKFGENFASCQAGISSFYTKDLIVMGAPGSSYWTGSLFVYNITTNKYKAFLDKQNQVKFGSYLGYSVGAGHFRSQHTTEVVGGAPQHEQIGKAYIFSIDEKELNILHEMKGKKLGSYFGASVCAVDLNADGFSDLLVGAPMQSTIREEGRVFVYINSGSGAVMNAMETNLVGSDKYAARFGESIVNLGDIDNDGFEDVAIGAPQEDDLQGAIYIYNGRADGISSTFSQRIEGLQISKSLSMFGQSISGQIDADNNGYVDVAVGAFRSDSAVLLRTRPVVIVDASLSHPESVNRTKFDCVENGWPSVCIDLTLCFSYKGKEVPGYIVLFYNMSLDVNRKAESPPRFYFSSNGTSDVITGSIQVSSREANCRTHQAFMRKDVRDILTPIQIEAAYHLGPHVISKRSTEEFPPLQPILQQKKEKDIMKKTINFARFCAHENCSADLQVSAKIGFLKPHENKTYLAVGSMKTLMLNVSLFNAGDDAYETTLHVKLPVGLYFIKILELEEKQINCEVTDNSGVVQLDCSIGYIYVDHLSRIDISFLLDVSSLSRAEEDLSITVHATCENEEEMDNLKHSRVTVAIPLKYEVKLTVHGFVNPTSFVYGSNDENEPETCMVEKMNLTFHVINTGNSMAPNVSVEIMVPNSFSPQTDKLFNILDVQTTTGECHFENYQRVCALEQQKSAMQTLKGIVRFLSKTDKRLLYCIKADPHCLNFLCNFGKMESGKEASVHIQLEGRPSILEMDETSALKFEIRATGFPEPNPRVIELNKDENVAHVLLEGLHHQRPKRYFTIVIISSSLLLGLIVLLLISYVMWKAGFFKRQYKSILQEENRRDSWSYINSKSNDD
Sequence of ATP-binding cassette sub-family B member 6 (Homo sapiens) (Q9NP58 whole entry, looked up): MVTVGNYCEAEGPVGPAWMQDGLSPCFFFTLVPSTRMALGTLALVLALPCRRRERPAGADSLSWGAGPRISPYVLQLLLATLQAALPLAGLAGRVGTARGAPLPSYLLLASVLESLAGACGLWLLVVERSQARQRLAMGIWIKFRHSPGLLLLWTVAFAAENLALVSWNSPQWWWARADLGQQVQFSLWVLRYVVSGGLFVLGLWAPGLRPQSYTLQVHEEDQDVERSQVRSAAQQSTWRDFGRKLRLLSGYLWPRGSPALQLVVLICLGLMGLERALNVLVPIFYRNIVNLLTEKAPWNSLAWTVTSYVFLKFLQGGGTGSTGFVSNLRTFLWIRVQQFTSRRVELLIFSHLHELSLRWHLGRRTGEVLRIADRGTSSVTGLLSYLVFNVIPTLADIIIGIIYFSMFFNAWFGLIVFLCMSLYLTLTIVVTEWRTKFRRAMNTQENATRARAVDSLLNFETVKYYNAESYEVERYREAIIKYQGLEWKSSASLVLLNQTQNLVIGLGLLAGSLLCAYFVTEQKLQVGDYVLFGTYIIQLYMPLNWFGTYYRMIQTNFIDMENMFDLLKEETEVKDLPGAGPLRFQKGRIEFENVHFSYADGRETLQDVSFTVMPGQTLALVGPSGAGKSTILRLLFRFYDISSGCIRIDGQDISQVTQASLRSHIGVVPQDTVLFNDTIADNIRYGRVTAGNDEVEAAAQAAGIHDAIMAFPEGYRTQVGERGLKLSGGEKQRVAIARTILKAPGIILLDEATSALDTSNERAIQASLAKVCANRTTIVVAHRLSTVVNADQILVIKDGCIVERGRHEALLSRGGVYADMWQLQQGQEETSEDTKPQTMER
Sequence of Beta-adrenergic receptor kinase 1 (Homo sapiens) (P25098 whole entry, looked up): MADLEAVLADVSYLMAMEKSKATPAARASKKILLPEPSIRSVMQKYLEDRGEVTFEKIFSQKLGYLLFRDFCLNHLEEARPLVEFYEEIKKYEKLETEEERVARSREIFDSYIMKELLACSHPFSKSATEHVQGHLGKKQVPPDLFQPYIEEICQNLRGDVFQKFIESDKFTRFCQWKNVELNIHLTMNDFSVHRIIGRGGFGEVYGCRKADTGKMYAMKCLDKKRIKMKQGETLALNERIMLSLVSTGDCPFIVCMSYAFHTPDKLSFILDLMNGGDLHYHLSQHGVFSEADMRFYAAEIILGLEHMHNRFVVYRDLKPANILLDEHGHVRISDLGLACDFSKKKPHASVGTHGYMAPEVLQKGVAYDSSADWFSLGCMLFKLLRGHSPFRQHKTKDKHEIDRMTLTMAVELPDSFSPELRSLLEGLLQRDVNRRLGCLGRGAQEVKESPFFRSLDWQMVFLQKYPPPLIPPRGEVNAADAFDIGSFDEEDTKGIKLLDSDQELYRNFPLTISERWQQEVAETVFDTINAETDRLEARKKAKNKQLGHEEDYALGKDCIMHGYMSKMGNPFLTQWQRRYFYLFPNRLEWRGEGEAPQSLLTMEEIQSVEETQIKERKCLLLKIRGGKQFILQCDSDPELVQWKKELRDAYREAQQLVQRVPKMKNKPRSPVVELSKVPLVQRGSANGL
Sequence of Beta-2 adrenergic receptor (Homo sapiens) (P07550 whole entry, looked up): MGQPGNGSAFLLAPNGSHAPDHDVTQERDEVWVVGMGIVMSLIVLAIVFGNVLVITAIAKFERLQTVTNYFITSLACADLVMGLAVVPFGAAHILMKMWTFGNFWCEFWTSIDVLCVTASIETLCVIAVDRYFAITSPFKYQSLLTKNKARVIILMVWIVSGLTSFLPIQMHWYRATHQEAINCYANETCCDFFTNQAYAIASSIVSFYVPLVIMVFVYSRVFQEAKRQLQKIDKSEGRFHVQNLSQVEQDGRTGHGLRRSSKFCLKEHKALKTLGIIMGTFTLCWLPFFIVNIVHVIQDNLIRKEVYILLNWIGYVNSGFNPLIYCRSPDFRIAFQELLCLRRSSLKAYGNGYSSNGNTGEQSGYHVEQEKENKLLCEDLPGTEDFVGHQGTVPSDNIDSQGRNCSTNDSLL
Sequence of AP-2 complex subunit beta (Homo sapiens) (P63010 whole entry, looked up, the tested form may be a part, one chain of several): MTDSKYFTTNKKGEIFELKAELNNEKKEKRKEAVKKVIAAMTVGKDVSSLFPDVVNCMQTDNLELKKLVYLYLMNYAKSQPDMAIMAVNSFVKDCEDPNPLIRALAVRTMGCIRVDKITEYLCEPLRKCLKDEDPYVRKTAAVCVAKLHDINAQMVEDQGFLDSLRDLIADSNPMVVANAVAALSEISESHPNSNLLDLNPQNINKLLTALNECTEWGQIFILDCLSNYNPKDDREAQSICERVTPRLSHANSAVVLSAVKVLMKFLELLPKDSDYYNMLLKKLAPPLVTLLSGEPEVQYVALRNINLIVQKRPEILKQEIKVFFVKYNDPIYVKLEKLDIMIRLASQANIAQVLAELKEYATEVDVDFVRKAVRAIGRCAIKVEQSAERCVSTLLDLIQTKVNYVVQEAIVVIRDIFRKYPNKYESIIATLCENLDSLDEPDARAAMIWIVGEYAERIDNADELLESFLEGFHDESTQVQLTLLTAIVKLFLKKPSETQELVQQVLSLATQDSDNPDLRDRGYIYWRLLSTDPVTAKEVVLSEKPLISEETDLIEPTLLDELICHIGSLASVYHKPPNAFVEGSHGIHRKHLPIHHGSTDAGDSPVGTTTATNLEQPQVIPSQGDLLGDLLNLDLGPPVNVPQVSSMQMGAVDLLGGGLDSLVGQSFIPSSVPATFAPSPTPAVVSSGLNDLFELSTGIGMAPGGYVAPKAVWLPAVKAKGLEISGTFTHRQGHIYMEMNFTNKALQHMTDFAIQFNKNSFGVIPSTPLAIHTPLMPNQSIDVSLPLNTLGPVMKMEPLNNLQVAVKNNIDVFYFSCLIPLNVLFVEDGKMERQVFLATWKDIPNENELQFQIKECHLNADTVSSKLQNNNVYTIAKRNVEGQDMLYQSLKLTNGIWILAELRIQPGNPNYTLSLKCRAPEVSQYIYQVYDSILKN

One may read the inhibition as the change of the read-out against control, counted positive when it falls. `COc1ccccc1-c1c(C(F)(F)F)oc2cc(OC(=O)c3ccc([N+](=O)[O-])cc3)ccc2c1=O` showed a double positive events in assay [1] of 61.5%. Moreover, in assay [1], the vesicle binding response was 160% (inactive). In addition, the figures for the inhibition in assay [2], in [6] and in assay [10] were -1.97% (inactive), -4.55% (inactive) and 1% (inactive), respectively. The superoxide response (% of plate) in assay [3] is 49.2% (active). For the same compound, the aptamer binding inhibition in assay [4] is 2% (inactive). The response in assay [5] is -19.4% (inactive); in assay [7], 1.11% (inactive). In addition, the binding (% of control) in [8] is 99.3% (inactive). For the same compound, the efflux inhibition (fraction of control) in assay [9] is 0.04 (inactive). Further, in assay [11], the differentiation response is -5.97% (inactive).

Turning to `COc1ccccc1/C=C/C(=O)c1ccc(Cl)cc1`, the GFP response vs DMSO is 102% (inactive) in assay [12] and 97.8% (inactive) in assay [14]. Also, in [13], the GFP response relative to DMSO is 92.6% (inactive). Besides, the GFP response, % of DMSO in assay [15] is 98.9% (inactive); in assay [16] it was 103% (inactive).

As for `O=C(Oc1cccccc1=O)c1ccccc1`, the double positive events in [1] worked out at 63.4%. Besides, the vesicle binding response in [1] is 281% (inactive). Moreover, the figures for the inhibition in assay [2], in [6] and in assay [10] were 21% (inactive), 1.79% (inactive) and 2% (inactive), respectively. Besides, the superoxide response (% of plate) in assay [3] was 105% (inactive). For the same compound, in assay [4], the aptamer binding inhibition was 6% (inactive). For the same compound, the response in [5] was -20.4% (inactive); in [7], -32.2% (inactive). Also, the binding (% of control) in assay [8] is 102% (inactive). Further, the efflux inhibition (fraction of control) in assay [9] is 0 (inactive). Also, the differentiation response in [11] was 5.85% (inactive).

In turn, `CC(C)c1ccc2[nH]c3c(c2c1)CCCC3=O` yielded a double positive events in assay [1] of 59.4%. Further, in [1], the vesicle binding response was 113% (inactive). For the same compound, the results for the inhibition in assay [2], in assay [6] and in assay [10] were 4.27% (inactive), 0.1% (inactive) and 27% (inactive), respectively. Also, in [3], the superoxide response (% of plate) was 97.7% (inactive). Besides, in assay [4], the aptamer binding inhibition was 2% (inactive). In addition, the response in [5] was 11.3% (inactive); in assay [7], 1.31% (inactive). For the same compound, in [8], the binding (% of control) was 102% (inactive). Besides, in [9], the efflux inhibition (fraction of control) is 0.04 (inactive). Further, the differentiation response in assay [11] is -1.65% (inactive).

With `Nc1ccc(N=Nc2ccccc2)c(N)n1`, the double positive events in [1] was found to be 61.7%. The vesicle binding response in assay [1] was 133% (inactive). In addition, the inhibition in assay [2] is 28.7% (inactive); in assay [6], 4.28% (inactive); in [10], 4% (inactive). The superoxide response (% of plate) in assay [3] is 114% (inactive). Besides, the aptamer binding inhibition in assay [4] is 3% (inactive). Further, the response was -11.9% (inactive) in assay [5] and 6.54% (inactive) in assay [7]. For the same compound, the binding (% of control) in assay [8] is 103% (inactive). Also, the efflux inhibition (fraction of control) in [9] was -0.26 (inactive). Moreover, the differentiation response in assay [11] was -5.97% (inactive).

For the compound `CC(COc1ccccc1)N(CCCl)Cc1ccccc1` (stereo not given), the double positive events in assay [1] amounted to 70.8%. For the same compound, the vesicle binding response in [1] is 566% (inactive). Moreover, the inhibition was 6.46% (inactive) in assay [2], 1.11% (inactive) in [6] and 10% (inactive) in assay [10]. Moreover, the superoxide response (% of plate) in [3] was 97.4% (inactive). In [4], the aptamer binding inhibition was 2% (inactive). Moreover, the response in assay [5] was -7.17% (inactive); in [7], 2.49% (inactive). In addition, in assay [8], the binding (% of control) was 100% (inactive). For the same compound, the efflux inhibition (fraction of control) in [9] is -0.35 (inactive). In [11], the differentiation response was 0% (inactive).
